# Data: PubChem BioAssay (NCI)
# About 83,000 compounds went through this panel and 20% of them were active in at least one assay; those are over-represented in the sample as a whole.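 Note: values are percent growth. 100 is the growth of untreated cells, values between 100 and 0 indicate rising inhibition; between -100 and 0 indicates cell death.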 Unmarked numbers belong to inactive results. The source made the active and inactive calls. How the source made its calls: active means growth percent below 10; inactive means the rest.
# Legend:
# Experiment in all cases: NCI-60 one-dose screen, 48 h (100 = growth as untreated, 0 = no growth, -100 = all killed)
# [1] = system: NCI-H226 lung; conditions: 10 µM
# [2] = system: NCI-H322M lung; conditions: 10 µM
# [3] = system: HOP-62 NSCLC; conditions: 10 µM
# [4] = system: NCI-H522 lung; conditions: 10 µM
# [5] = system: COLO 205 colon; conditions: 10 µM
# [6] = system: DU-145 prostate; conditions: 10 µM
# [7] = system: SF-268 CNS; conditions: 10 µM
# [8] = system: SF-295 CNS; conditions: 10 µM
# [9] = system: SF-539 CNS; conditions: 10 µM
# [10] = system: M14 melanoma; conditions: 10 µM
# [11] = system: HCT-15 colon; conditions: 10 µM
# [12] = system: SNB-75 CNS; conditions: 10 µM
# [13] = system: SNB-19 CNS; conditions: 10 µM
# [14] = system: U251 CNS; conditions: 10 µM
# [15] = system: PC-3 prostate; conditions: 10 µM
# [16] = system: SK-MEL-5 melanoma; conditions: 10 µM
# [17] = system: UACC-62 melanoma; conditions: 10 µM
# [18] = system: SK-MEL-28 melanoma; conditions: 10 µM
# [19] = system: SK-MEL-2 melanoma; conditions: 10 µM
# [20] = system: HL-60(TB) leukemia; conditions: 10 µM unless noted
SMILES,growth [1],growth [2],growth [3],growth [4],growth [5],growth [6],growth [7],growth [8],growth [9],growth [10],growth [11],growth [12],growth [13],growth [14],growth [15],growth [16],growth [17],growth [18],growth [19],growth [20]
CC[C@]12C=CCN3CC[C@@]4(c5ccc(OC)cc5N(C)[C@H]4[C@@](O)(C(=O)OC)[C@@H]1OC(=O)CCCC[P+](c1ccc(OC)cc1)(c1ccc(OC)cc1)c1ccc(OC)cc1)[C@@H]32,-63.6% (active),-89.6% (active),-80.8% (active),-81.9% (active),-64.9% (active),-58.2% (active),-38.1% (active),-93.6% (active),-97.4% (active),-89.8% (active),-5.69% (active),-95.4% (active),-95.7% (active),-95.9% (active),-37.2% (active),-97% (active),-95.2% (active),-96.8% (active),-91.4% (active),-45.2% (active)
O=C(/C=C/c1ccccc1)c1nc2ccccc2n1Cc1ccc(Br)cc1,-71% (active),-6.79% (active),-68% (active),-73.8% (active),-74.7% (active),-48.3% (active),3.91% (active),-71.9% (active),-93.4% (active),-51.8% (active),-70.3% (active),16.2%,-90.1% (active),-92.9% (active),-31% (active),-57% (active),-94.2% (active),-73.3% (active),-51.1% (active),
C=CC[Se]C(=O)c1cncc(C(=O)[Se]CC=C)c1,-24.6% (active),-46.2% (active),-60.6% (active),-89.5% (active),-47.3% (active),5.92% (active),7.42% (active),-55.8% (active),-99.9% (active),-86.7% (active),-37.4% (active),-61.4% (active),-97.5% (active),-72.9% (active),-65.8% (active),-36.3% (active),-62.3% (active),-39% (active),-54.1% (active),-26.2% (active)
